Values joined by “and” are separate entries in the source; they are usually repeats but may differ in a detail not shown here. Equal values may be shown once. Records with an inconclusive call do not appear. A number with no mark means an inactive call. Active and inactive are the calls of the source. The call rests on the fitted dose curve; in most records, active means well fitted inhibition curve with a large enough effect in the repeat runs; inconclusive means weak or mixed curves; inactive means flat fitted curve, though single readings scatter.
Molecular target: Cytochrome P450 2D6 (Homo sapiens) (UniProt P10635)
Sequence (P10635 whole entry, looked up): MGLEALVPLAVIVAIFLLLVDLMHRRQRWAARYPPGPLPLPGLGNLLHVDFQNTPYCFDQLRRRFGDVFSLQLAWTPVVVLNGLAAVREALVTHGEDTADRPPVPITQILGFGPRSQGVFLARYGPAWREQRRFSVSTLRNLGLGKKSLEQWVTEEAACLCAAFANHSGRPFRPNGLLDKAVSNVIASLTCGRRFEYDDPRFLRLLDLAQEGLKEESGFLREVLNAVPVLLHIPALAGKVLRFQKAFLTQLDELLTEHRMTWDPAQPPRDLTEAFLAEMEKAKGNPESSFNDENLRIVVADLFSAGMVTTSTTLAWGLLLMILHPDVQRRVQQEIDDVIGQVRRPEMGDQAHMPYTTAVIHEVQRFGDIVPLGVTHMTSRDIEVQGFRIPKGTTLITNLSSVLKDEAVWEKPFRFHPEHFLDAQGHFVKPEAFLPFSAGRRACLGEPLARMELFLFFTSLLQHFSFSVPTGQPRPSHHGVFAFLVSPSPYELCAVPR
Test: Cytochrome P450 family 2 subfamily D member 6 (CYP2D6) small molecule antagonists: luciferase biochemical (cell-free) qHTS assay (AID 1645840); further: nearly all actives have a fitted effect of over 55% in size
Details: P450-Glo CYP2D6 enzyme, luciferin luminescence, 1 h; series mostly up to 57.4 µM; activity change, negative = inhibition: at the top concentration
Experimental: National Center for Advancing Translational Sciences [NCATS] Assay Overview: Cytochrome P450 (CYP) enzymes are membrane-bound hemeproteins that play a key role in metabolism of drugs and xenobiotics. Assaying the effect of chemicals on CYP isozymes is useful to minimize the adverse drug reactions and toxicities in drug development process. Chemical compounds were tested for their effect on CYP enzyme activities by using P450-Glo (TM) screening systems (Promega Corporation, Madison, WI). These systems provide a luminescent method containing proluciferin substrates and are converted to luciferin products by CYP isozymes. The luciferin products formed are detected with a luciferin detection reagent, and the amount of light produced is proportional to CYP activity. P450-Glo (TM) CYP2D6 screening system (Catalog. No. V9890) was used to detect the compounds that interfere in CYP2D6 activity.
Assay Protocol Summary: Two ul of enzyme-substrate mix was dispensed into medium binding white/solid 1536-well plates (Greiner Bio-One North America Inc., Monroe, NC) using a Flying Reagent Dispenser (FRD, Aurora Discovery, San Diego, CA). […] The assay plates were incubated at room temperature for 10 min. Then 2 ul of NADPH regeneration solution was added to each well of the assay plates using an FRD and incubated at room temperature for 1 h. The reaction was stopped by adding 4 ul of detection reagent using an FRD and after 20 min incubation at room temperature, the luminescence signal was measured using a ViewLux plate reader (Perkin Elmer, Shelton, CT). Data were expressed as relative luminescence units.
On the % scale 0 is the no-effect control and ±100 the full control effect; potency means the concentration at half of the fitted maximal effect.

Structure (SMILES) | Potency | activity change, negative = inhibition
CCCCCCCC/C=C\CCCCCCCCN | 0.55 µM (active) | 
COc1ccc(-c2cc(C(F)F)nn2-c2ccc(S(N)(=O)=O)cc2)cc1F | 5.49 µM (active) | 
N=C(N)N1CCc2ccccc2C1 |  | 3.13% [at 4.83 µM]
Cc1cccc(C)c1NC(=O)CN1CCCCCC1 | 11 µM (active) | 
CC(=O)OCC(=O)[C@H]1CC[C@H]2[C@@H]3CCC4=CC(=O)CC[C@]4(C)[C@H]3CC[C@]12C |  | -14.4%
CCN(CC)CCOC(=O)C(Cc1cccc2ccccc12)CC1CCCO1 (stereo not given) | 3.09 µM (active) and 3.38 µM (active) | 
CCNC(=O)NCc1cccc(Cl)c1 |  | 1.84%
CO[C@]12C[C@@H](COC(=O)c3cncc(Br)c3)CN(C)[C@@H]1Cc1cn(C)c3cccc2c13 | 0.0155 µM (active) | 
C[N+]12CCC(CC1)C(OC(=O)C(O)(c1ccccc1)c1ccccc1)C2 (stereo not given) | 15.5 µM (active) | 
CCc1cc(Cl)c(OC)c(C(=O)NC[C@@H]2CCCN2CC)c1O | 0.219 µM (active) | 
CC(C)Cc1ccc(CC(=O)O)cc1 |  | -1.05%
CC(C)Nc1cccnc1N1CCN(C(=O)c2cc3cc(NS(C)(=O)=O)ccc3[nH]2)CC1 | 6.92 µM (active) | 
OC[C@H]1O[C@@H](Oc2ccc(O)cc2)[C@H](O)[C@@H](O)[C@@H]1O |  | 9.45%
C=C[C@@]1(C)CC(=O)[C@]2(O)[C@@]3(C)[C@@H](O)CCC(C)(C)[C@@H]3[C@H](O)[C@H](OC(C)=O)[C@@]2(C)O1 | inactive | 
CCOc1ccccc1C(N)=O |  | -4.78%
NC(=O)c1ccccc1O |  | 2.41%
O=C(Nc1ncc([N+](=O)[O-])s1)c1cccs1 | 13.8 µM (active) | 
O=C(c1ccc(F)cc1)C1CCN(CCn2c(=S)[nH]c3ccccc3c2=O)CC1 | 0.776 µM (active) | 
O=C1C(O)=C(O)C(=O)C(O)=C1O |  | 0.2%
CN(C)CCC[C@@]1(c2ccc(F)cc2)OCc2cc(C#N)ccc21 | 13.8 µM (active) and 12 µM (active) | 

Structure (SMILES) | Potency | activity change, negative = inhibition
Cc1cc(C)cc(OCC2CNC(=O)O2)c1 (stereo not given) |  | 3.34%
NC(=O)C1(N2CCCCC2)CCN(CCCC(=O)c2ccc(F)cc2)CC1 | 4.36 µM (active) | 
O=[N+]([O-])c1cccc(S(=O)(=O)NCCNS(=O)(=O)c2cccc([N+](=O)[O-])c2)c1 |  | -12.1%
CC(=O)OCC1=C(C(=O)O)N2C(=O)[C@@H](NC(=O)CSc3ccncc3)[C@H]2SC1 | 13.8 µM (active) | 
CCOC(=O)[C@@](C)(N)Cc1ccc(O)c(O)c1 | 7.76 µM (active) | 
CNCCCCOc1ccccc1Cc1ccccc1 | 0.692 µM (active) | 
CC1CCc2c(N3CCC(O)CC3)c(F)cc3c(=O)c(C(=O)O)cn1c23 (stereo not given) |  | 2.13%
Nc1nc(-c2ccccc2)c(Br)c(=O)[nH]1 |  | 2.14%
NCCNC(=O)c1ccc(Cl)cn1 |  | 0.0586%
CCCCCCCCCCCCCCC[C@H](O)[C@@H](N)CO | 9.77 µM (active) | 
CN1CCN(CCC(=O)N2c3ccccc3Sc3ccc(C(F)(F)F)cc32)CC1 | 0.0347 µM (active) | 
O=C(O)C(Cc1cc(I)c(O)c(I)c1)c1ccccc1 (stereo not given) | inactive | 
CCOCCn1c(N2CCCN(C)CC2)nc2ccccc21 | 6.92 µM (active) | 
CCN(CC)CCNC(=O)COc1ccc(OC)cc1 | 13.8 µM (active) | 
CC1(C)OC[C@@H]2O[C@@]3(C(=O)O)OC(C)(C)O[C@H]3[C@@H]2O1 |  | 1.12%
Cc1cccc(C)c1NC(=O)CN1CCCC1 | 12.3 µM (active) | 
Nc1ccc(S(=O)(=O)Nc2cnc3ccccc3n2)cc1 |  | -14.4%
CCCCC(CC)COC(=O)/C=C/c1ccc(OC)cc1 (stereo not given) |  | -26.1%
O=C(O)c1ccc(S(=O)(=O)N(Cl)Cl)cc1 |  | -2.06%
Cc1cc2c(OCC(CNC(C)(C)C)OC(=O)c3ccccc3)cccc2[nH]1 (stereo not given) | 0.246 µM (active) | 

— PubChem BioAssay (NCATS)
